In one assay the target is Albumin (Bos taurus) (UniProt P02769). Description: bovine serum albumin binders on microarray, profiling panel, artefact control for SMM control protein annotation, biochemical, small-molecule microarray, Alexa647 label, 635/667 nm fluorescence (AID 1118).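 Further: score merges 667 nm emission intensity and signal-to-noise per printed compound spot.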 The following applies: BSA-A647 binding, fluorescence 635 nm, higher = more signal.
Assay [1] is described as follows: small-molecule microarray binders of probe aXIP, primary screen, biochemical, NeuroSMM set, 635/667 nm fluorescence (AID 1119).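 Further: probe is the protein aXip251-270 applied at 1 µg/mL to compound-printed slides; binding of probe to printed compounds measured as 667 nm fluorescence plus signal to noise.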 To be noted: higher = more signal, called active from +8 up or from −8 down.
Assay [2] can be described thus: small-molecule binders of probe aNOTCH3, primary screen, biochemical, small-molecule microarray, 635/667 nm fluorescence (AID 1120).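 Further: probe is a biotin-tagged antibody raised against NOTCH3 rather than NOTCH3 protein; score merges spot fluorescence near 667 nm with spot signal to noise.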 The following applies: higher = more signal.
The nature of assay [3]: small-molecule binders of probe aNOTCH2, primary screen, biochemical, small-molecule microarray, 635/667 nm fluorescence (AID 1121).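 Further: score merges feature fluorescence read at 667 nm with its signal to noise.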 The following applies: higher = more signal.
For assay [4], the target named is Carbonic anhydrase 2 (Homo sapiens) (UniProt P00918). Description: CAII small-molecule binders, profiling panel, biochemical, small-molecule microarray, Alexa647-labelled CAII (AID 1122). The following applies: CAII-A647 binding fluorescence, higher = more signal.
Assay [5] in a line: COS7 lysate on small-molecule microarray, probe aHis, 635 nm (AID 1123).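 Further: z-score combines 667nm fluorescence intensity with signal-to-noise per printed compound spot.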 To be noted: COS7 cell lysate, fluorescence, higher = more signal.
The nature of assay [6]: compound binding in COS7 lysate, probe aLAP1, primary screen, cell lysate, small-molecule microarray (AID 1124).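 Further: lysate comes from COS7 cells expressing LAP1 and is applied at 0.3 µg/mL; score merges spot fluorescence near 667 nm with signal-to-noise over triplicate slides.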 To be noted: probe aLAP1, fluorescence, higher = more signal.
The test system of the next assay is Sam68 (KHDRBS1). The experiment in a line: Sam68 small-molecule binders, primary screen, biochemical, small-molecule microarray, 635 nm fluorescence (AID 1125).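 Further: score merges 667 nm channel intensity with signal to noise over triplicate slides.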 To be noted: small-molecule microarray binding, higher = more signal.
The subject of assay [7] is Chordin-like protein 2 (CHRDL2). The experiment in a line: CHRDL2 small-molecule binders, primary screen, biochemical, small-molecule microarray, 635 nm fluorescence (AID 1126).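 Further: printed compound slides probed with Chrdl2 protein at 4 µg/mL for 1 h at 4 C; score merges 667 nm emission intensity with signal to noise over three replicate slides.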 To be noted: small-molecule microarray binding, fluorescence 635 nm; higher = more signal.
Assay [8] concerns the target Concanavalin-A (Canavalia ensiformis) (UniProt P02866). The experiment in a line: ConA small-molecule binders, primary screen, artefact control for SMM control protein annotation, biochemical, small-molecule microarray, Alexa647 label, 635 nm (AID 1127).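 Further: z combines 667 nm emission intensity with signal-to-noise across three replicate slides.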 To be noted: ConA-A647 binding fluorescence, higher = more signal.
A short description of assay [9]: anti-His antibody binders, primary screen, artefact control for SMM control protein annotation, biochemical, small-molecule microarray, 635 nm fluorescence (AID 1128).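 Further: score merges feature fluorescence with signal-to-noise for each printed compound spot.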 To be noted: anti-His Alexa647 antibody binding, higher = more signal.
For assay [10], the system named is Human papillomavirus type 1a E7 protein (residues 1-88). Description: HPV1a E7 small-molecule binders, primary screen, biochemical, small-molecule microarray, residues 1-88, 635 nm (AID 1129). The following applies: small-molecule microarray binding, fluorescence 635 nm; higher = more signal.
The target of assay [11] is Focal adhesion kinase 1 (Homo sapiens) (UniProt Q05397). Description: small-molecule microarray binders of FAK, primary screen, biochemical, 635/667 nm fluorescence, BSA, DTT (AID 1130).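 Further: composite of spot emission at 667 nm and signal to noise over triplicate slides.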 The following applies: PTK2 binding, 635 nm fluorescence, higher = more signal.
In assay [12] the test system is Fibrinogen (Alexa647-labelled). Description: fibrinogen binders on compound microarrays, profiling panel, artefact control for SMM control-protein annotation, biochemical, small-molecule microarray, 635/667 nm fluorescence (AID 1131).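 Further: z-score merges 667 nm fluorescence with per-spot signal-to-noise over triplicate slides.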 To be noted: fibrinogen-A647 binding fluorescence, higher = more signal.
Assay [13] deals with Follistatin (Homo sapiens) (UniProt P19883). The experiment in a line: follistatin binders on small-molecule microarrays, primary screen, biochemical, small-molecule microarray, 635/667 nm fluorescence (AID 1132). To be noted: FST binding, 635 nm fluorescence, higher = more signal.
The target of assay [14] is Fibroblast growth factor 2 (Homo sapiens) (UniProt P09038). The experiment in a line: FGF2 binders on small-molecule microarrays, primary screen, biochemical, small-molecule microarray, 635/667 nm fluorescence (AID 1133). The following applies: small-molecule microarray binding, FGF2, fluorescence 635/667; higher = more signal.
Assay [15] is described as follows: mitochondrial membrane potential change in A549 cells, profiling panel, cell-based, JC-1 fluorescence, basal, 24 h, 100 nL (AID 1138).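 Further: A549 lung adenocarcinoma cells under basal conditions with no added stimulus; test concentration not given here.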 The following applies: higher = more signal.
For a further assay, the system named is Lefty1. Description: Lefty1 binders on small-molecule microarrays, primary screen, biochemical, small-molecule microarray, 635/667 nm fluorescence (AID 1139). To be noted: small-molecule microarray binding, fluorescence 635/667; higher = more signal.
Assay [16] relates to wheat germ agglutinin (Triticum aestivum), Alexa647-labelled. Description: wheat germ agglutinin binders on compound microarrays, profiling panel, artefact control for SMM control-protein annotation, biochemical, small-molecule microarray, 635/667 nm fluorescence (AID 1140).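 Further: score merges 667 nm feature emission with signal to noise over triplicate slides.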 To be noted: WGA-A647 binding, 635 nm fluorescence, higher = more signal.
Assay [17] has as its target Luciferin 4-monooxygenase (Photinus pyralis) (UniProt P08659). Description: firefly luciferase enzyme inhibitors, primary screen, biochemical, luminescence, purified enzyme, 2006 set (AID 1141).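 Further: cell-free assay with purified firefly luciferase at 100 ng per well in PBS; test concentration not given here.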 The following applies: SteadyGlo luminescence, 30 min, higher = more signal, called active from +8 up or from −8 down.

Calls of active or inactive are those of the source.

Chain of Luciferin 4-monooxygenase (Photinus pyralis) (P08659 whole entry, looked up): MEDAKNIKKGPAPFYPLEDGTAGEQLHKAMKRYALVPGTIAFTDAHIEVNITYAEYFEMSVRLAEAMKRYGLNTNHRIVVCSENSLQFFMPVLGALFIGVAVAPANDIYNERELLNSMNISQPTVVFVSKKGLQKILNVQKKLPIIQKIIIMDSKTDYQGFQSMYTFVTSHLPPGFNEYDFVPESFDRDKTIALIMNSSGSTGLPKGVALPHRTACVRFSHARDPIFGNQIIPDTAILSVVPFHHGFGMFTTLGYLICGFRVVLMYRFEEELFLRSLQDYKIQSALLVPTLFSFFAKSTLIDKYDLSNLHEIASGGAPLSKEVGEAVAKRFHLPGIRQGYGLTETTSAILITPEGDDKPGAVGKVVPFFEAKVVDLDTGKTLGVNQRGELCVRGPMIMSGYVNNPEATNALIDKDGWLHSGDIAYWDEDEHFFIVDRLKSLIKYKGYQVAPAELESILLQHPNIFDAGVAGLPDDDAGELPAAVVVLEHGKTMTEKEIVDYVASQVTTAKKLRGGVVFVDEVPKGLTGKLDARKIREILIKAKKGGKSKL
Chain of Albumin (Bos taurus) (P02769 whole entry, looked up): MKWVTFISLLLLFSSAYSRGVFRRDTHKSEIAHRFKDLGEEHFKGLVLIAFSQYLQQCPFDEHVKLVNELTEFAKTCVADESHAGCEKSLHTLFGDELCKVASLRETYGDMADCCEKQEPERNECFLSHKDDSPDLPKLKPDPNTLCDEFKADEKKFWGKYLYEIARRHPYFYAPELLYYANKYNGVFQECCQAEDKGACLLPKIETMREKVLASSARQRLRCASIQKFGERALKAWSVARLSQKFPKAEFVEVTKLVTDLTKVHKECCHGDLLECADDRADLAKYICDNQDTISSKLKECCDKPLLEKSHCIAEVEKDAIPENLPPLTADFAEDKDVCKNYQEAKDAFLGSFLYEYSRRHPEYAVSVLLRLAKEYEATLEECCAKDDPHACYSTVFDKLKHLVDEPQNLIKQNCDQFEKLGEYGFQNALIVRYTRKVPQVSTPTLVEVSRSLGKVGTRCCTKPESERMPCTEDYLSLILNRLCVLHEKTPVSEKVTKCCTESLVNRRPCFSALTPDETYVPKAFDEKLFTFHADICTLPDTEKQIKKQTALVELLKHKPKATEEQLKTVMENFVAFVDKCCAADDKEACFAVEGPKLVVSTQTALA
Chain of Focal adhesion kinase 1 (Homo sapiens) (Q05397 whole entry, looked up): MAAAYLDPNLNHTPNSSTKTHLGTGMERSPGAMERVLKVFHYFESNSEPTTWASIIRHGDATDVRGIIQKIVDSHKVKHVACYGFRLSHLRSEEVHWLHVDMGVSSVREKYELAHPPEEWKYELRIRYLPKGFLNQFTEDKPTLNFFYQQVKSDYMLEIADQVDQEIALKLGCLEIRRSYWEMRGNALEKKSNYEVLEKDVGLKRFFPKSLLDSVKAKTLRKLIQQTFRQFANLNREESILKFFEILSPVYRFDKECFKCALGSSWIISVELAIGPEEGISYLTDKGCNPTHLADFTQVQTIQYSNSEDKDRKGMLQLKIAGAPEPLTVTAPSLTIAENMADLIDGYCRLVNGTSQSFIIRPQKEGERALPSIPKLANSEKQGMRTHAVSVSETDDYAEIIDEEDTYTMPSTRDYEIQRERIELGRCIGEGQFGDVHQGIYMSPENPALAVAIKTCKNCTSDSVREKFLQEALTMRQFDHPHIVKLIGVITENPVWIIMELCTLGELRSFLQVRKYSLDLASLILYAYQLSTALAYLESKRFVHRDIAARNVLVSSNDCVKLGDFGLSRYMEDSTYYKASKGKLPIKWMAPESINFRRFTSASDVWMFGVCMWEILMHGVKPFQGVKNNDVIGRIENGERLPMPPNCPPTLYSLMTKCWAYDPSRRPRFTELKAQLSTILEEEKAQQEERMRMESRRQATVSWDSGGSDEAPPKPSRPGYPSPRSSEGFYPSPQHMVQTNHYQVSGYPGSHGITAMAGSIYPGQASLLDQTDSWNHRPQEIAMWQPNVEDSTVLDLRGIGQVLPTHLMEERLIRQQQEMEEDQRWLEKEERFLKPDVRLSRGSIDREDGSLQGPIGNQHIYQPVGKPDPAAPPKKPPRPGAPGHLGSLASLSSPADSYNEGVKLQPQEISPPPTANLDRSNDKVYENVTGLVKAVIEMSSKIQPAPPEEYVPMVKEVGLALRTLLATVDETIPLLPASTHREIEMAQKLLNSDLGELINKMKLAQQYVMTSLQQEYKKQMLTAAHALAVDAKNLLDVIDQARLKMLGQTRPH
Chain of Follistatin (Homo sapiens) (P19883 whole entry, looked up): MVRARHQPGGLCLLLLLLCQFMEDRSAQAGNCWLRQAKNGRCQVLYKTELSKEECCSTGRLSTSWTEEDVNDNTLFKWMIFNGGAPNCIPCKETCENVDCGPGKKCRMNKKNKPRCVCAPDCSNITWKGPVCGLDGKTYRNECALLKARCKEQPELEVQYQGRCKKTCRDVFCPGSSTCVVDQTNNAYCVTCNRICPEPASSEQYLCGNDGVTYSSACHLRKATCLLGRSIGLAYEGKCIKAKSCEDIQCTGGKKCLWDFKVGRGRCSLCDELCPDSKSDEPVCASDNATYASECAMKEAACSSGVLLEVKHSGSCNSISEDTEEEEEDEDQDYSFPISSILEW
Chain of Concanavalin-A (Canavalia ensiformis) (P02866 whole entry, looked up): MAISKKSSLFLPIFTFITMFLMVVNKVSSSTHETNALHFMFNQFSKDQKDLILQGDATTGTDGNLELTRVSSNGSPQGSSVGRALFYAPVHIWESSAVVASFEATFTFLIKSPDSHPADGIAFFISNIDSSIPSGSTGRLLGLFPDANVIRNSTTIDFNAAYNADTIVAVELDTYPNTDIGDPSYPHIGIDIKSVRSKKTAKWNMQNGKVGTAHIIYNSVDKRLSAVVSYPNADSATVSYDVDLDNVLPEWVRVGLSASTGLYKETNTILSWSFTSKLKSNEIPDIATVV
Chain of Fibroblast growth factor 2 (Homo sapiens) (P09038 whole entry, looked up): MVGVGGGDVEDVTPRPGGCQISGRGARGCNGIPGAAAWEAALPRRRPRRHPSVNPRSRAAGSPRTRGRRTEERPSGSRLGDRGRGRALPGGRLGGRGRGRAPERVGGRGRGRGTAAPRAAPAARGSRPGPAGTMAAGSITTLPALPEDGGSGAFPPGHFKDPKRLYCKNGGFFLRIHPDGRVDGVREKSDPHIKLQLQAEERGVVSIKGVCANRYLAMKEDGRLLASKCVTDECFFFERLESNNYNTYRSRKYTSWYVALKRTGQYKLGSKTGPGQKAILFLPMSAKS

With `C=C(COC)/C(=C/C[C@H](OC(C)=O)c1ccc(CO)o1)c1cc(C(=O)OC)ccc1OC`, the composite z-score in the assay with Albumin (Bos taurus) was 0.424; in assay [2], -0.103; in assay [3], -0.155; in [4] it was 0.654; in [5], 0.107; in assay [6], 0.022. For the same compound, the composite z-score with Sam68 (KHDRBS1) was 0.322; in [7], 0.0151; in assay [8], -0.714; in assay [9] it was 0.795; in assay [10] it was 0.516; in [11], 0.0348. In addition, the composite z-score in [12] is 0.255; in assay [13] it was 0.435; in assay [14] it was -0.1; in the assay on Lefty1, 0.57; in [16], -0.199. Moreover, the composite Z-score in assay [1] is 0.482 (inactive). Moreover, the z-score in [15] is -0.91; in assay [17], -0.769 (inactive).

In the case of `Cc1ccccc1C(O)C1C=CC2C(=O)N(c3ccccc3)C(=O)C2N1Nc1ccc(C(C)C)cc1` (stereo not given), the composite z-score in the assay with Albumin (Bos taurus) is 0.868; in assay [2] it was 0.344; in [3] it was -0.0983; in assay [4], 0.304; in [5] it was 2.1; in assay [6], 0.68. Also, the composite z-score in the assay with Sam68 (KHDRBS1) was 1.15; in [7], -0.219; in assay [8], 1.15; in [9] it was 0.0147; in assay [10] it was 1.14; in [11], 0.655. The composite z-score in assay [12] is 0.997; in [13], 1.02; in assay [14] it was -0.144; in the assay on Lefty1, 0.383; in assay [16], 0.882. Moreover, the composite Z-score in [1] was 0.403 (inactive). The z-score is -0.504 in assay [15] and -0.263 (inactive) in [17].

`O=C(CS)NCCCCCCNC(=O)[C@@H]1C[C@@H]2C(=O)N[C@@H](Cc3ccccc3)C(=O)N2[C@@H]1c1cccc(OCCO)c1`: the composite z-score with Albumin (Bos taurus) is -0.623; in [2], 0.169; in assay [3], -0.0248; in [4], 0.567; in [5], 2.28; in [6], -0.488. The composite z-score in the assay with Sam68 (KHDRBS1) stood at 1.29; in assay [7], 0.892; in assay [8], 1.15; in [9] it was 3.09; in [10] it was 1.23; in assay [11], 0.385. The composite z-score in [12] is 0.54; in assay [13], 1.33; in assay [14], 1.76; with Lefty1, 0.823; in assay [16], 0.1. Also, the composite Z-score in assay [1] was 0.439 (inactive). The z-score in assay [15] is -0.714; in [17], -1.09 (inactive).

Regarding `C=CCC(OC(C)=O)[C@@H]1[C@@H](N(Cc2cccc3ccccc23)C(=O)c2ccc(-c3ccccc3)cc2)c2cc(OCCCO)ccc2N1C(=O)c1ccc2ccccc2c1` (stereo not given in full), the composite z-score was 0.416 in the assay with Albumin (Bos taurus); 0.116 in assay [2]; -0.0533 in assay [3]; 0.16 in assay [4]; 0.735 in assay [5]; 0.169 in assay [6]. Moreover, the composite z-score was 0.721 in the assay with Sam68 (KHDRBS1); -0.0354 in assay [7]; -0.0377 in assay [8]; -0.165 in assay [9]; 0.233 in assay [10]; 0.299 in assay [11]. The composite z-score in assay [12] is 0.66; in assay [13] it was 0.906; in assay [14], -0.0101; in the assay with Lefty1, 0.389; in assay [16] it was 0.0002. For the same compound, the composite Z-score in assay [1] was -0.732 (inactive). In addition, the z-score in [15] is 0.0927; in assay [17] it was 0.797 (inactive).

Regarding `CCCC[C@@H]1C[C@H]1[C@@H](NC(=O)c1ccccc1)c1ccc(C(=O)OC)cc1`, the composite z-score with Albumin (Bos taurus) is -0.108; in assay [2], -0.048; in assay [3] it was 0.0203; in [4], 0.287; in assay [5], 0.157; in [6], -0.156. The composite z-score with Sam68 (KHDRBS1) is -0.316; in [7] it was -1.26; in assay [8] it was -0.364; in assay [9], -0.248; in [10], -0.429; in [11] it was 0.0213. The composite z-score in assay [12] is 0.0563; in assay [13] it was -0.676; in [14] it was -1.67; in the assay with Lefty1, -0.684; in assay [16], -0.113. For the same compound, the composite Z-score in [1] was 0.953 (inactive). The z-score in [15] is 0.348; in assay [17], -0.438 (inactive).

`COCCOC(=O)N1C(=O)[C@@]2(c3cc(C#CCNC(N)=O)ccc31)[C@H](C(=O)Nc1nc3ccccc3s1)[C@H]1C(=O)O[C@H](c3ccccc3)[C@H](c3ccccc3)N1[C@@H]2c1ccc(OCCO)cc1`: the composite z-score was -0.28 with Albumin (Bos taurus); 0.0952 in assay [2]; 0.0949 in assay [3]; 0.382 in assay [4]; 0.481 in assay [5]; 0.422 in assay [6]. Moreover, the composite z-score was 1.1 with Sam68 (KHDRBS1); 1.34 in [7]; 0.994 in assay [8]; -0.187 in assay [9]; 0.669 in [10]; 0.346 in assay [11]. Further, the composite z-score is 0.901 in assay [12]; 1.36 in [13]; 1.08 in assay [14]; 0.9 in the assay on Lefty1; 0.677 in assay [16]. Besides, the composite Z-score in [1] is -0.335 (inactive). Further, the values for the z-score in assay [15] and in [17] were -2.31 and -2.41 (inactive), respectively.

Source of the values: PubChem BioAssay.
